B2AR arrestin – beta2AR (human) beta-arrestin recruitment activity | P07550 | beta-arrestin recruitment to beta2AR, cell-based reporter | Potency, µM (top dose mostly 46.1 µM), for inactives: top-dose activation, usual class: activators | 330,000 tested, 0.02% active | AID 492947;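 further: potency means the concentration at half of the fitted maximal effect; 0% = DMSO controls and full agonism = EC100 isoproterenol or metaproterenol; nearly all actives have a fitted effect of over 65% in size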
PTHR1 ag – agonists of human PTHR1 parathyroid hormone receptor. 410,000 tested, 0.075% active. Potency, µM (titrated, usually from 115 µM), inactives show top-dose activation, most hits filed as activators. HEK293 GP2 PTHR1 cells, GloSensor cAMP luminescence, 1 h. AID 743266. Q03431; further: potency means the concentration at half of the fitted maximal effect; nearly all actives have a fitted effect of over 55% in size
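HEK-293-derived GP2 cells expressing PTHR1 and a GloSensor cAMP reporter, 3,000/well, plated overnight, given luciferin plus IBMX (each 0.5 mM as added) for 1 h at 37 °C, then compound for 1 h at 37 °C. Luminescence was read after 15 min at room temperature.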
DRD3 agonist – D3 dopamine receptor (human) agonism | P35462 | D3R DiscoveRx beta-arrestin cells, luminescence, 90 min | max activation, % | 410,000 tested, 0.58% active; in the data active means max activation above about 30%; further: 0% is about no effect
Target sequence (P35462 whole entry, looked up): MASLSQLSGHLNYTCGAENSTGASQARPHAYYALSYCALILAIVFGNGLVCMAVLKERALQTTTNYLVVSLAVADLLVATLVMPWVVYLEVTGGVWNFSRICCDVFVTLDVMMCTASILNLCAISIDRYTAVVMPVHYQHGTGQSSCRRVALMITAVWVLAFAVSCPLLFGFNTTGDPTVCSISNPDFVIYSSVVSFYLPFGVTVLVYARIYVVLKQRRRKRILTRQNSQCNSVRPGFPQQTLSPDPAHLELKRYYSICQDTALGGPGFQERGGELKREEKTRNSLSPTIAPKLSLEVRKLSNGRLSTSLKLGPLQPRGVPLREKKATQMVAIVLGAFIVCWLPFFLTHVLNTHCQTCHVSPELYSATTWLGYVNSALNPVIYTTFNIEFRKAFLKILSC
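Agonist mode: compounds and dopamine controls were applied to plated cells for 90 min at 37 degrees C after an overnight attachment at 1500 cells/well. Luminescent read-out followed 30 - 60 minutes at room temperature with DiscoveRx detection reagent.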
RGS4 inhibitor – blocks human RGS4-accelerated GTP hydrolysis; P49798; 390,000 tested, 0.039% active; Potency, µM (top dose mostly 114 µM), for the others: at the highest dose activity change, negative = inhibition, most hits filed as inhibitors; AID 504845; Transcreener GDP fluorescence polarization, RGS4-accelerated GTP hydrolysis; further: potency means the concentration at half of the fitted maximal effect; on the % scale 0 is the no-effect control and ±100 the full control effect; nearly all actives have a fitted effect of over 75% in size
Target sequence (P49798 whole entry, looked up): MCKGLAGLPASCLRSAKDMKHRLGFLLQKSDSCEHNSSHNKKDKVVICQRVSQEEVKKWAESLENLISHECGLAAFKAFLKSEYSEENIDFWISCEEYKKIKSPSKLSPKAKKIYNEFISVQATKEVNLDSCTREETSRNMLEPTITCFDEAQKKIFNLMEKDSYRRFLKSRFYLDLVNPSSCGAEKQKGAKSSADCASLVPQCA
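MLSMR compounds (23 nl, pin-transferred) preincubated 10 min at room temperature with a 500nM (2x) first reagent, then RGS4 at 900nM (2x) plus Transcreener GDP mix added; fluorescence polarization (620/688 nm) read before and after 90 min at 30 °C.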
BRCA1 expr act – BRCA1 expression activation; MCF7-BRCA1-FFLuc reporter, luminescence, 48 h; response scale: scaled: vehicle 0%, 10 µM genistein 100%; Potency, µM (titrated, usually from 46.1 µM), inactives show top-dose activation, usual class: activators; 380,000 tested, 1.1% active; AID 624202; further: potency means the concentration at half of the fitted maximal effect; nearly all actives have a fitted effect of over 80% in size
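Cells: MCF7-BRCA1-FFLuc, 2000/well. Exposure: 48 h, 37 °C, 5% CO2. Read: luminescence, 15 min post-substrate. Controls: genistein 10 microM (maximal activation), DMSO (neutral).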
DRD3 antagonist – antagonists of human D3 dopamine receptor. P35462. D3R cells, DiscoveRx beta-arrestin luminescence, antagonist mode; stronger effect = lower value. max response, negative = inhibition, %. 360,000 tested, 2.5% active. AID 652054; in the data active means max response below about -50%; inconclusive means no clear call, values can overlap the other calls; further: on the % scale 0 is the no-effect control and ±100 the full control effect
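Cells plated overnight at 1500 cells/well, then exposed to library compounds with dopamine controls for 90 minutes at 37 degrees C. DiscoveRx reagent added for 30–60 minutes at room temperature; luminescence read, quantitative HTS format.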
* = called active by the depositor; [ ] = another dose, or the depositor's remark. An excerpt weighted towards active compounds, which were near 3.7% of everything screened. Unless noted, the call rests on the fitted dose curve; in most records, active means well fitted curve in the direction sought with a large enough effect; inconclusive means small, poorly fitted or top-dose-only effect, or another doubt; inactive means no such curve, though single readings can be large; an effect the other way counts as inactive or inconclusive.

`CCCCN1C(=O)C(CC(=O)NC2CCCCC2)CC(C(=O)N2CCOCC2)=C1C` (stereo not drawn) gave PTHR1 ag -26%, DRD3 agonist 8, BRCA1 expr act 6% and DRD3 antagonist -54*.
O=c1[nH]c(CN2CCN(C/C=C/c3ccccc3)CC2)nc2ccccc12 was read as B2AR arrestin 0%, PTHR1 ag inactive, DRD3 agonist -46, RGS4 inhibitor 3%, BRCA1 expr act -31% and DRD3 antagonist -77*.
`Cc1ccc(C(=O)Nn2cnc3ccccc3c2=O)cc1C` gave B2AR arrestin 0%, PTHR1 ag -21%, DRD3 agonist -2, RGS4 inhibitor 0%, BRCA1 expr act 8.9µM* and DRD3 antagonist -10.
Screening CC1(C)C=Cc2cc3ccc(=O)oc3cc2O1 returned B2AR arrestin 0%, PTHR1 ag inactive, DRD3 agonist -6, RGS4 inhibitor 11%, BRCA1 expr act inconclusive and DRD3 antagonist 2.
For COc1cc(-c2nc(Cn3nnc(C(=O)Nc4ccccc4)c3C)c(C)o2)cc(OC)c1OC the results were PTHR1 ag -9%, DRD3 agonist 7, RGS4 inhibitor 6% and BRCA1 expr act -31%.
For CC#CC#Cc1cccc(=O)o1 the results were B2AR arrestin -1%, PTHR1 ag -3%, DRD3 agonist -1, RGS4 inhibitor -3%, BRCA1 expr act -93% and DRD3 antagonist 5.
Screening CC(=O)N1CCc2c(sc(NC(=O)c3ccc([N+](=O)[O-])o3)c2C#N)C1 returned B2AR arrestin 0%, PTHR1 ag -49%, DRD3 agonist -12, RGS4 inhibitor -11%, BRCA1 expr act -84% and DRD3 antagonist -59*.
OC(COC(c1ccccc1)c1ccccc1)CN1CCc2ccccc2C1 (stereo not drawn) was read as B2AR arrestin 1%, PTHR1 ag inactive, DRD3 agonist -12, RGS4 inhibitor -9%, BRCA1 expr act -43% and DRD3 antagonist -54*.
For Fc1ccc(/C=C/c2nnc(-c3cccs3)o2)cc1 the results were B2AR arrestin 0%, PTHR1 ag 0%, DRD3 agonist -6, RGS4 inhibitor 29%, BRCA1 expr act 2µM* and DRD3 antagonist -29.
For COc1cc(-c2nnc(-c3ccc(N4CCOCC4)cc3)o2)cc(OC)c1OC the results were B2AR arrestin 0%, PTHR1 ag -13%[57.5 µM], DRD3 agonist 38*, RGS4 inhibitor 14%, BRCA1 expr act 0% and DRD3 antagonist 24.
COc1ccc(N2CCN(CCNC(=O)Nc3ccc(C)c(Cl)c3)CC2)cc1 was read as B2AR arrestin 0%, PTHR1 ag -64%, DRD3 agonist -4, RGS4 inhibitor 10%, BRCA1 expr act -21% and DRD3 antagonist inconclusive.
`O=C(Cn1c(-c2cncs2)nc2ccccc21)NCc1ccccc1` gave B2AR arrestin 1%, PTHR1 ag inconclusive, DRD3 agonist -35, RGS4 inhibitor 14%, BRCA1 expr act 2% and DRD3 antagonist -84*.
For O=C(Nc1nc(-c2ccccc2)cs1)C1CCCO1 (stereo not drawn) the results were B2AR arrestin 0%, PTHR1 ag inactive, DRD3 agonist 5, RGS4 inhibitor 16%, BRCA1 expr act inconclusive and DRD3 antagonist -91*.
Screening COc1ccccc1Cn1c(=O)c2ccccc2n2c(SCC(=O)N3CCCCC3)nnc12 returned B2AR arrestin 0%, PTHR1 ag inactive, DRD3 agonist 6, RGS4 inhibitor -31%, BRCA1 expr act -8% and DRD3 antagonist 15.
`OCCn1c(SCCOc2ccccc2)nc2ccccc21` gave B2AR arrestin 0%, PTHR1 ag -28%[57.5 µM], DRD3 agonist 5, RGS4 inhibitor -5%, BRCA1 expr act 6% and DRD3 antagonist 7.
Screening O=C(c1nc[nH]c1C(=O)N1CCc2ccccc2C1)N1CCc2ccccc2C1 returned B2AR arrestin 0%, PTHR1 ag -20%, DRD3 agonist 142*, RGS4 inhibitor -27%, BRCA1 expr act 13% and DRD3 antagonist 36.
CC(C)(C)C(=O)O/N=C(\N)c1ccc(-c2csnn2)cc1 was read as B2AR arrestin 0%, PTHR1 ag -19%, DRD3 agonist 6, RGS4 inhibitor -31%, BRCA1 expr act 0% and DRD3 antagonist 2.
`CN(Cc1ccccc1)C(=O)c1nc2ccccn2c1CNCCn1cccn1` gave B2AR arrestin 0%, PTHR1 ag -19%, DRD3 agonist -7, RGS4 inhibitor -4%, BRCA1 expr act -1% and DRD3 antagonist -6.
Screening O=C(COc1ccccc1F)NC1CCN(Cc2ccccc2)CC1 returned B2AR arrestin 0%, PTHR1 ag inactive, DRD3 agonist -45, RGS4 inhibitor 16%, BRCA1 expr act 2% and DRD3 antagonist -65*.
For Cc1cc(C)c(NC(=O)OCCN2CCOCC2)c(C)c1 the results were B2AR arrestin 0%, PTHR1 ag inactive, DRD3 agonist -7, RGS4 inhibitor -58%[11.4 µM], BRCA1 expr act -9% and DRD3 antagonist -60*.
For COc1ccc(CCNC(=O)C(=O)NCC(c2ccco2)S(=O)(=O)c2cccs2)cc1 (stereo not drawn) the results were PTHR1 ag -50%, DRD3 agonist -3 and RGS4 inhibitor -26%.
For COc1ccc([C@H]2CC(=O)C=C(c3cccc(OC)c3)C2)cc1 the results were B2AR arrestin 0%, PTHR1 ag -46%, DRD3 agonist -9, RGS4 inhibitor 19%, BRCA1 expr act 16% and DRD3 antagonist -6.
`CCCN1CNc2c(c(=O)[nH]c(=S)n2CCc2ccc3c(c2)OCCO3)C1` gave RGS4 inhibitor 4% and BRCA1 expr act 0%.
`CCOc1ccc(N(CC(=O)NCCSCc2ccccc2)S(=O)(=O)c2ccccc2)cc1` gave B2AR arrestin 0%, PTHR1 ag -7%, DRD3 agonist 5, RGS4 inhibitor -1%, BRCA1 expr act -48% and DRD3 antagonist 25.
Screening O=C(O)c1ccc(-n2c(-c3cc(C4CC4)[nH]n3)n[nH]c2=S)cc1 returned B2AR arrestin 0%, PTHR1 ag inactive, DRD3 agonist -21, RGS4 inhibitor 10%, BRCA1 expr act -3% and DRD3 antagonist inconclusive.
O=C(Nc1nc(-c2ccccc2)cs1)NC1CCCCC1 was read as B2AR arrestin 0%, PTHR1 ag -40%, DRD3 agonist -7, RGS4 inhibitor -12%, BRCA1 expr act 21% and DRD3 antagonist -10.
For COc1ccc(CNC(=O)Cn2c(=O)oc3cc(S(=O)(=O)NCc4ccccc4)ccc32)cc1 the results were PTHR1 ag -29%, DRD3 agonist 14 and RGS4 inhibitor -41%.
For O=C(NCc1ccccn1)c1ccccc1OCc1ccccc1Cl the results were PTHR1 ag -16%, DRD3 agonist -1, BRCA1 expr act -8% and DRD3 antagonist 13.

Bioassay records: PubChem, National Center for Advancing Translational Sciences (NCATS)
